Compound activity (PubChem BioAssay)
TGFb SMAD3 inh: blocks TGF-b signaling; HepG2 CAGA-GFP TGF-b/SMAD3 reporter, GFP fluorescence, 18 h; TGF-beta stimulated, 500 pg/mL final; Potency, µM (highest dose often 46.1 µM), for the others: at the highest dose activity, negative = inhibition, hits mostly inhibitors; 410,000 compounds, 1.2% hits; AID 588855; also: potency is read from the fitted curve at half-maximal effect; % is scaled to controls: 0 for no effect and ±100 for the full control effect; nearly all actives have a fitted effect of over 65% in size
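Per well, imaged GFP fluorescence of HEPG2 CAGA-GFP cells gives the signal; cells get compound, then TGF-beta (500 pg/mL final), 18 h at 37 degrees C; %Activity versus -TGF-beta and +DMSO controls.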
HepG2 viability: counter-screen for TGF-b inhibitors: cytotoxicity in HepG2 cells; HepG2 CAGA-GFP viability, ATP luminescence, 18 h; Potency, µM (doses to about 46.1 µM), inactives show top-dose activity change, negative = cytotoxicity, usual class: cytotoxic; 410,000 compounds, 0.76% hits; AID 588856; also: potency is read from the fitted curve at half-maximal effect
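HepG2 CAGA-GFP cells (1000/well, DMEM with 1% FBS) received compound, then TGF-beta at 500 pg/mL final, and were incubated 18 hours at 37 degrees C. Viability was read by CellTiter-Glo luminescence. Media-only wells were set as complete cell-killing and DMSO as no toxicity.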
IL1B secr inh: blocks inflammasome-driven IL-1 beta release; 360,000 compounds, 4.7% hits; activity change, % at 57.5 µM; THP-1 LPS/ATP IL-1B secretion, AlphaLISA, 16 h; active compounds read low; in the data active = activity change below about -50%; inconclusive = mostly about -30% to -49%; also: % is scaled to controls: 0 for no effect and ±100 for the full control effect
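THP-1 cells pretreated 1 hr with compounds (up to 57.5 uM final), then stimulated with LPS (250 ng/mL final) plus ATP (1.25 mM final); secreted IL-1B measured by AlphaLISA after 16 hr, decreased signal indicating inhibition.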
Giardia kill: kills Giardia lamblia; Giardia lamblia trophozoite viability; activity change, % at 7.66 µM, hits read low; 340,000 compounds, 0.15% hits; in the data active = activity change below about -80%; inconclusive = between about -30% and that limit;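 also: parasites exposed to compound for two days anaerobically before the ATP read; % is scaled to controls: 0 for no effect and ±100 for the full control effect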
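Media and compound were dispensed first, then trophozoites at 100 cells/well; plates sat 48 hrs at 37 deg C without oxygen before ATP luminescence reagent was added and read after 15-30 min at room temperature.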
HT1080NT lethal: kills 2HG-producing HT-1080-NT fibrosarcoma cells. HT-1080-NT fibrosarcoma viability, CellTiter-Glo ATP luminescence, 48 h. Potency, µM (top dose mostly 46.1 µM), without a hit: at the top dose activity, negative = less viability, usual class: cytotoxic. 360,000 compounds, 1.6% hits. AID 686970;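 also: NT is the 2HG producing partner of a matched IDH1 knockdown line; potency is read from the fitted curve at half-maximal effect; 0% = DMSO-treated cells and -100% = media-only wells without cells; nearly all actives have a fitted effect of over 55% in size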
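Compounds were tested in concentration-response format on HT-1080-NT cells for 48 hours at 37 degrees C. Cell viability came from CellTiter-Glo luminescence; curves were classified by r2, response magnitude and activity.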
HT1080 IDH1KD tx: HT-1080 IDH1 knockdown cell toxicity (counter line) | HT-1080 IDH1 knockdown viability, ATP luminescence, 48 h | Potency, µM (titrated, usually from 46.1 µM), for the others: at the highest dose activity, negative = toxicity, usual class: cytotoxic | 360,000 compounds, 2% hits | AID 686971;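 also: potency is read from the fitted curve at half-maximal effect; 0% = DMSO wells and -100% = cell-free medium wells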
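Knockdown cells (IDH1KD HT-1080) received compounds 2 h after plating at 750 cells/well and were kept 48 h at 37 °C in 5% FBS RPMI. A CellTiter-Glo luminescence read gave % activity for curve fitting.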
The depositor's hits bear a star; u = inconclusive; x = no result shown; [ ] = dose if it differs, or a comment. An excerpt weighted towards active compounds, which were near 6.5% of everything screened. Unless noted, calls follow the shape of the dose curve; as a rule, active = well fitted curve in the direction sought with a large enough effect; inconclusive = small, poorly fitted or top-dose-only effect, or another doubt; inactive = no such curve, though single readings can be large; an effect the other way counts as inactive or inconclusive.

SMILES	TGFb SMAD3 inh	HepG2 viability	IL1B secr inh	Giardia kill	HT1080NT lethal	HT1080 IDH1KD tx
Cc1ccc(C(=O)Nc2cccnc2Oc2ccc(Cl)cc2)cc1	-39.4%	3.5%	-62.2*	-15.4	-2.7%	-7.0%
CCOC(=O)c1[nH]c2ccc(Br)cc2c1NC(=O)CCN1CCC(C(=O)OCC)CC1	0.0%	0.3%	-64.2*	-15.8	-22.0%	-15.7%
Cc1cc(C)cc(C(=O)N(CCc2ccccc2)C2CC3CCC(C2)N3C)c1 (stereo unspecified)	1.4%	-5.6%	-64.9*	19.5	u	u
C/C(=N\NC(=O)Cc1ccc(Cl)cc1)c1ccc(F)cc1	29.2%	0.3%	-6.6	-9.5	-4.3%	2.6%
CCc1nc2ccc(C(=O)NCCCN(C)C)cn2c1N(C)CCCc1ccccc1	17.5%	-79.4%	-21.9	x	18.4µM*	23.1µM*
COc1cccc2sc(Nc3nnc(-c4ccccc4Cl)o3)nc12	u	-31.9%	48.9	-10.6	u	u
Cc1cc(OCC(=O)Nc2ccncc2)ccc1Cl	0.5%	-41.9%	-6.3	-3.0	-12.4%	-9.9%
Cc1csc2c(N3CCC(C(=O)O)CC3)ncnc12	-1.0%	-13.5%	15.3	-11.1	-2.8%	1.3%
CCc1ccc(-c2cc(C(=O)Nn3cnnc3)c3ccccc3n2)cc1	u	8.91µM*	26.0	-100.1*	10µM*	14.1µM*
CCOC(=O)c1cnc2c(ccc3ccccc32)c1NCCCN(C)C	u	-38.3%	x	33.2	u	20.6µM*
Cc1c(C(C)C)c(=O)n(-c2ccc(S(=O)(=O)NC3CC3)cc2)n1C	-2.6%	10.8%	25.7	-21.3	7.6%	25.6%
O=C1CC(C(=O)N2CCN(Cc3ccccc3)CC2)CN1Cc1ccccc1 (stereo unspecified)	-4.8%	-4.3%	-0.5	-3.0	5.6%	5.4%
O=C(NCC(c1ccco1)N1CCCCC1)c1ccc(OCc2ccccc2)cc1 (stereo unspecified)	28.5%	-4.2%	14.2	28.9	13.9%	23.8%
Cc1cc([N+](=O)[O-])ccc1NC(=O)Nc1ccc(F)cc1F	-26.7%	-24.3%	-82.0*	1.9	15.5%	13.9%
O=C(ONC1=NCCCCC1)c1cccc([N+](=O)[O-])c1	0.2%	-0.9%	-5.1	-0.5	u	-24.8%
Cc1cc(Br)ccc1NC(=O)CN(C)C(=O)CSCc1ccccc1	10.9%	6.2%	-52.1*	16.5	2.1%	-20.4%
CCCN1C(=O)C(=O)c2cc(C)ccc21	4.5%	6.7%	48.8	7.5	u	u
CC(=O)N1CCCC(C(=O)c2ccc(Oc3ccccc3)cc2)C1 (stereo unspecified)	-19.8%	-15.2%	u	-21.2	23.1µM*	16.4µM*
O=C1C=CC(O)(c2cc(=O)c3c(O)cc(O)cc3o2)C=C1	3.98µM*	15.8µM*	-103.9*	-6.3	7.31µM*	7.31µM*
COc1ccc(C(C)=O)cc1CSc1nnc(Nc2ccc(C)cc2)s1	u	-0.8%	-66.5*	8.9	u	u
CN(C)c1ccc(-c2nc3cc(N)ccc3o2)cc1	-19.2%	-29.2%	62.8	u	-4.5%	-2.8%
COc1cc2nc(N3CCN(C(=O)OCc4ccccc4)[C@H](C(=O)NC(C)(C)C)C3)nc(N)c2cc1OC	3.5%	-43.1%	-18.7	-28.5	18.4µM*	u
Cc1ccc(S(=O)(=O)Nc2ccc(NC(=O)Nc3cccc(C(F)(F)F)c3)cc2)cc1	15.8µM*	17.8µM*	-97.1*	14.2	u	u
S=c1[nH]nc(-c2cc(-c3ccccc3)n[nH]2)n1/N=C/C(Br)=C/c1ccccc1	11.2µM*	-26.8%	-99.2*	-1.7	7.31µM*	5.8µM*
O=C(Nc1ccn(CCCN(CCCn2ccc(NC(=O)OCc3ccccc3)nc2=O)CCc2cc3ccccc3[nH]2)c(=O)n1)OCc1ccccc1	-15.5%	-16.6%	82.0	-6.9	u	18.4µM*
SMILES	TGFb SMAD3 inh	HepG2 viability	IL1B secr inh	Giardia kill	HT1080NT lethal	HT1080 IDH1KD tx
Cc1cc(=O)[nH]c(N/N=C/c2c(C)nn(-c3ccccc3)c2C)n1	0.9%	2.4%	-14.6	-12.7	-0.3%	4.3%
CCC(C)(C)NC(=O)CN(C(=O)c1snc(C(N)=O)c1N)c1ccc2c(c1)OCO2	1.2%	9.8%	-5.5	-3.0	-4.9%	3.8%
Fc1ccc(-c2n[nH]c(=S)n2-c2ccc3c(c2)OCCO3)cc1	-43.5%	-4.5%	12.5	-17.0	8.7%	10.9%
CCCCNC(=O)c1ccc2nc(CC)c(N(CCC(C)C)CCN(C)C)n2c1	6.5%	-17.6%	-11.1	x	u	u
O=C(c1ccccc1)N1CCN(C(=O)c2ccc([N+](=O)[O-])cc2)CC1	-2.0%	7.7%	1.0	-8.1	10.0%	10.2%
COc1ccc(CCNC(=S)Nc2ccc(C(C)C)cc2)cc1	15.8µM*	-71.7%	-15.9	-1.2	-21.1%	-5.7%
COCCOc1ccc(C(F)(F)F)cc1NC(=O)CN1C(=O)NC2(CCCc3ccccc32)C1=O (stereo unspecified)	0.0%	-5.3%	-26.0	0.1	-12.6%	-11.4%
COC(=O)N1C(=O)[C@@](c2ccccc2)(C2CCCCC2)N1C(=O)OC	u	-28.6%	-102.8*	-7.9	u	-22.5%
O=C(NCCCN1CCc2ccccc2C1)Nc1ccc(Br)cc1	-0.4%	-48.3%	-17.5	26.0	u	18.4µM*
COC(=O)c1ccc(OCC(O)CN2CCc3cc(OC)c(OC)cc3C2c2ccccc2)cc1 (stereo unspecified)	u	-5.7%	-6.6	4.8	u	16.4µM*
NC(Cc1ccc(Cl)cc1)c1csc(Nc2ccc(S(N)(=O)=O)cc2)n1 (stereo unspecified)	-3.0%	-23.4%	u	x	u	u
COc1cccc(OC)c1OC(=O)c1cnccn1	3.6%	31.1%	5.1	-0.6	0.4%	u
O=C(COc1cccnc1[N+](=O)[O-])Nc1ccc2c(c1)OC(F)(F)O2	0.5%	-10.7%	0.0	-84.1*	1.7%	-2.0%
CCCC[n+]1c2ccccc2cc2ccccc21	u	-23.0%	-101.4*	9.0	23.1µM*	u
